Among the test systems are SK-MEL-2 melanoma; EKVX NSCLC; SN12C renal; UO-31 renal; TK-10 renal; ACHN renal; A498 renal; CCRF-CEM leukemia; MOLT-4 leukemia; SR leukemia.
What all share (experiment): NCI-60 one-dose screen, 48 h (100 = growth as untreated, 0 = no growth, -100 = all killed)
Common to all, as to settings: 10 µM unless noted

Compounds without any hit were thinned out: in the full panel of roughly 83,000, 20% have a hit.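 96-well plates, one dose, 48 hours. Percent growth reported; active if below 10.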 Values without a mark were called inactive. The source made the active and inactive calls.

Among the data in PubChem BioAssay (NCI) are growth values, retold here.

In the case of `Cc1nc2sc(C(=O)Nc3cccc(Cl)c3C)c(N)c2cc1C(C)O` (stereo unspecified), the growth was 24.2% in the assay with SK-MEL-2 melanoma; 54.5% in the assay on EKVX NSCLC; 33.5% in the assay on SN12C renal; 48.7% in the assay on UO-31 renal; 46.3% in the assay on TK-10 renal; 35.7% in the assay with ACHN renal. Further, the growth in the assay with A498 renal was 8.96% (active); in the assay with CCRF-CEM leukemia it was 14.2%; with MOLT-4 leukemia, 13%; in the assay on SR leukemia, 12%.
Regarding `COC(=O)/C=C1\SC(=Nc2ccc(F)cc2)N(CCc2c[nH]c3ccccc23)C1=O`, the growth is 102% in the assay with SK-MEL-2 melanoma; 92.6% in the assay with EKVX NSCLC; 103% in the assay on SN12C renal; 81% with UO-31 renal; 106% in the assay with TK-10 renal; 103% in the assay with ACHN renal. Moreover, the growth with A498 renal was 110%; in the assay on CCRF-CEM leukemia, 68.2%; with MOLT-4 leukemia, 76.4%; with SR leukemia, 85.5%.
On to `O=c1[nH]c2ccccc2cc1-c1nc2ccncc2[nH]1`, for which the growth in the assay with SK-MEL-2 melanoma is 73.9%; in the assay with EKVX NSCLC it was 81.9%; with SN12C renal, 94.3%; in the assay with UO-31 renal it was 78.4%; with TK-10 renal it was 73.8%; in the assay with ACHN renal, 72.2%. The growth in the assay with A498 renal is 88.7%; with CCRF-CEM leukemia it was 59.5%; in the assay on MOLT-4 leukemia it was 45.8%; in the assay on SR leukemia, 46.8%.
For the molecule `COc1ccc([C@H]2[C@@H](F)C(=O)N2c2cc(OC)c(OC)c(OC)c2)cc1F`, the growth with SK-MEL-2 melanoma was 58.8%; in the assay on EKVX NSCLC it was 72.2%; in the assay on SN12C renal, 33.3%; with UO-31 renal, 43.2%; with TK-10 renal, 64.4%; in the assay with ACHN renal it was 32.7%. The growth in the assay with CCRF-CEM leukemia was 13.2%; in the assay on MOLT-4 leukemia it was 19.7%; with SR leukemia it was 13.3%.
On to `O=[N+]([O-])c1ccc(N=Nc2c(O)c(N=Nc3cc([N+](=O)[O-])cc([N+](=O)[O-])c3O)cc(N=Nc3cc(S(=O)(=O)O)cc4cc(S(=O)(=O)O)cc(O)c34)c2O)cc1`, for which the growth with SK-MEL-2 melanoma was 100%; in the assay on EKVX NSCLC it was 102%; with SN12C renal, 101%; with UO-31 renal, 83.2%; in the assay on TK-10 renal it was 98.6%; with ACHN renal, 101%. Moreover, the results for the growth with CCRF-CEM leukemia, in the assay on MOLT-4 leukemia and in the assay on SR leukemia were 97.2%, 86.7% and 86.1%, respectively.
On to `C=C(C)[C@@H]1CC[C@]2(C(=O)O)CC[C@]3(C)[C@H](CC[C@@H]4[C@@]5(C)C[C@@H](CC#Cc6ccc(Cl)cc6)C(=O)C(C)(C)[C@@H]5CC[C@]43C)[C@@H]12`, for which the growth with SK-MEL-2 melanoma is -18.9% (active); with EKVX NSCLC, 40%; in the assay on SN12C renal it was 27.8%; in the assay on UO-31 renal it was 60.5%; with TK-10 renal it was 59.7%; in the assay on ACHN renal, 48.2%. The results for the growth with CCRF-CEM leukemia, with MOLT-4 leukemia and in the assay on SR leukemia were 27.9%, 26.7% and 49.9%, respectively.
Take `c1ccc2nc(N3CCOCC3)c(N3CCCCC3)nc2c1`: the growth in the assay with SK-MEL-2 melanoma was 95.2%; with EKVX NSCLC, 97.7%; in the assay with SN12C renal, 96.2%; with UO-31 renal, 77.2%; with TK-10 renal it was 98.8%; in the assay on ACHN renal, 103%. Moreover, the growth was 93.6% in the assay on CCRF-CEM leukemia, 95.6% in the assay with MOLT-4 leukemia and 90.2% in the assay on SR leukemia.
As to `C[C@H](Oc1cc(-c2cnn(C3CCNCC3)c2)cnc1N)c1c(Cl)ccc(F)c1Cl`, the growth with SK-MEL-2 melanoma was 71.1%; in the assay with EKVX NSCLC, 79.6%; with SN12C renal, 54.2%; in the assay on UO-31 renal, 61.7%; in the assay with TK-10 renal, 88.7%; in the assay on ACHN renal it was 75.6%. The growth in the assay with CCRF-CEM leukemia is 34.6%; in the assay on MOLT-4 leukemia it was 14%; in the assay on SR leukemia, -22.1% (active).
Turning to `Oc1c(CCl)cc(Cl)cc1Cc1cc(Cl)cc(Cc2cc(Cl)cc(CCl)c2O)c1O`, the growth in the assay on SK-MEL-2 melanoma is -16.6% (active); in the assay on EKVX NSCLC, 21%; in the assay on SN12C renal, 8.92% (active); in the assay on UO-31 renal, 32%; in the assay on TK-10 renal, 17.7%; with ACHN renal, 22.7%. In addition, the values for the growth in the assay with CCRF-CEM leukemia, in the assay on MOLT-4 leukemia and in the assay on SR leukemia were 13.5%, 21% and 40.8%, respectively.
For `COc1cc(C)ccc1Oc1nc(Nc2ccc(N3CCOCC3)cc2)ncc1N=Cc1cc(C(F)(F)F)cc(C(F)(F)F)c1`, the growth in the assay with SK-MEL-2 melanoma was 70.2%; with EKVX NSCLC it was 81.7%; with SN12C renal it was 80.3%; with UO-31 renal, 47.6%; in the assay on TK-10 renal it was 81.6%; in the assay on ACHN renal, 56.3%. Also, the growth in the assay with CCRF-CEM leukemia was 82%; in the assay on MOLT-4 leukemia, 44.7%; in the assay on SR leukemia, 49.7%.
For the molecule `Cc1ccc(CS/C(=C\c2ccc([N+](=O)[O-])cc2)C(=O)c2ccc(F)cc2)cc1`, the growth in the assay with SK-MEL-2 melanoma is 74.5%; in the assay on EKVX NSCLC, 64%; in the assay on SN12C renal, 45.9%; with UO-31 renal, 46.7%; in the assay on TK-10 renal, 91.7%; with ACHN renal, 60.1%. The growth in the assay with CCRF-CEM leukemia was 5.04% (active); with MOLT-4 leukemia it was 3.17% (active); with SR leukemia, 0.11% (active).
`COc1ccc2nc(-c3ccc(OC)c(OC)c3)cc(-c3nnc(SCC(=O)Nc4ccc(C(C)=O)cc4)o3)c2c1`: the growth in the assay with SK-MEL-2 melanoma was 100%; in the assay on EKVX NSCLC, 108%; with SN12C renal, 98.8%; with UO-31 renal, 91.7%; in the assay with TK-10 renal it was 109%; in the assay on ACHN renal it was 101%. Further, the growth in the assay with CCRF-CEM leukemia was 94.8%; in the assay with MOLT-4 leukemia it was 95.5%; in the assay with SR leukemia, 88.8%.
